Screening data as filed in PubChem BioAssay.
This excerpt belongs to a sample that is enriched for hits.
Pf Dd2 growth – inhibitors of Plasmodium falciparum Dd2 growth | actives 4.3% (n = 120,000) | Potency, µM (series often up to 28.9 µM), hits mostly inhibitors | P. falciparum Dd2 growth, SYBR Green, 72 h; active means well fitted inhibition curve with a large enough effect; further: nearly all actives have a fitted effect of over 65% in size
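Readout: SYBR Green fluorescence, 485 nm excitation, 535 nm emission, after ~16 h lysis at 37C. Before that, Dd2-infected red cells (2.5% hematocrit) grew 72 h with compound, 29 uM top final concentration.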
Each line names hits and unclear results; the compound was inactive in the other large screens.

Cc1cccc(CN2CCCCCNC(=O)[C@@H]3CCC[C@@H]32)c1	none
Cn1nc(C(=O)N2CCC3(CCCNC3)C2)c2ccccc21 (configuration not stated)	none
O=C(NCc1cc(-c2ccccc2)n[nH]1)[C@H]1CCC[C@H](O)C1	none
COc1cc2c(cc1OCc1ccccc1)N(C(=O)[C@@H]1CCCO1)CC21CCN(C)CC1	none
CCN1c2cc(C(=O)NC3CCCC3)ccc2C(=O)N2CCCCC21 (configuration not stated)	none
COc1ccc(C(=O)N2CCOC3(CCN([S+](C)(=O)[O-])CC3)C2)cc1	none
COC(=O)C[C@@H]1CCN(C(=O)COc2ccccc2)C[C@@H]1CC1=NCCc2cc(OC)c(OC)cc21	none
O=C1Nc2cc(Cl)ccc2C(=O)N2CCN(C(=O)c3ccccc3)C[C@H]12	none
Cc1nn(-c2ccccn2)c(C)c1[C@@H]1C=C[C@@H](NC(=O)NCc2ccccc2)C1	none
COC1CN(c2cccc(F)c2)C12CCN(C(=O)NC(C)(C)C)CC2 (configuration not stated)	none
Cc1oc2ccn(Cc3ccc(F)cc3)c(=O)c2c1C(=O)N1CCN(c2ccccn2)CC1	none
CC(C)c1ccc(OCC(=O)Nc2cc(-c3nc4ncccc4o3)ccc2Cl)cc1	none
Cc1ccccc1-n1nc(C)c([C@H]2C=C[C@@H](OC(=O)N[C@H](C)c3ccccc3)C2)c1C	none
O=C(NCCCN1CCOCC1)c1ccc2c(c1)N(Cc1ccccc1)C(=O)c1ccccc1S2	none
CCOc1cc(C)c(CN2CCCC(O)(CN(C)C)C2)cc1C(C)C (configuration not stated)	Pf Dd2 growth 2.8µM
Cc1ccc(NC(=O)N2CCC(CCNC(=O)c3cccc(F)c3)CC2)cc1F	Pf Dd2 growth 12.6µM
Cc1cccc([C@H]2C[C@@H](O)[C@@H](O)[C@@H]2NCC2CCCC2)c1	none
O=C1c2[nH]nc(-c3ccccc3O)c2C(c2ccc(Cl)cc2)N1CCc1ccccc1 (configuration not stated)	Pf Dd2 growth 8.9µM
COc1ccc(-c2cc3nc(C)c(CCC(=O)N4CCN(c5ccc(F)cc5)CC4)c(C)n3n2)c(OC)c1	Pf Dd2 growth 10µM
CC1(C(=O)N2CCC(c3ccccc3)CC2)CCc2cnc(Nc3ccncc3)nc21 (configuration not stated)	Pf Dd2 growth 10µM
O=C(Nc1ccccc1)N(Cc1ccc2c(c1)OCO2)C1CCN(Cc2ccccc2)CC1	none
CC1=C[C@@H](CN2CCN(CCO)CC2)[C@H](C(C)C)C[C@H]1Cc1nnc(C)o1	none
CC(C)C[C@@H]1N[C@H](C(=O)N2CCN(C)CC2)Cc2cn(Cc3cccnc3)c3cccc1c23	none
CCNC(=O)CCc1c(C)nn(-c2cccc(C)c2)c1Oc1ccccc1C	none
O=C1C(OCC2CC2)C2(CCCCC2)N1C1CCN(Cc2cccnc2)CC1 (configuration not stated)	Pf Dd2 growth 8.9µM
Cc1nc(CN2C[C@H](C(=O)N3CCN(CCO)CC3)C[C@@H]2c2ccc(F)cc2)cs1	none
CN(C)c1ccc(CN2CCC(c3nc4ccncc4[nH]3)C2)cc1 (configuration not stated)	none
CCc1[nH]nc(C(=O)N2CCC3(CC2)C(=O)NCCN3C)c1C	none
CC1(C(=O)N2CCCC2)CCCc2cnc(Nc3ccccc3)nc21 (configuration not stated)	none
COCCNC(=O)[C@H]1C[C@H](Oc2ccccc2)CN1C(=O)C(C)C	none
COc1ccc(NC(=O)O[C@@H]2C=C[C@H](c3c(C)nn(-c4ccc(C)c(Cl)c4)c3C)C2)cc1	none
COCCOC1CCOC2(CCN(C(=O)c3nn(C)c4ccccc34)CC2)C1 (configuration not stated)	Pf Dd2 growth 5.6µM
Cn1ccnc1CN1CCCC(c2ccc(C(=O)O)cc2)C1 (configuration not stated)	none
CC(C)NC(=O)NCc1nnc2n1C(C(=O)NCCc1ccc(Cl)cc1)CC2 (configuration not stated)	none
COc1ccc(-c2ncc3c(n2)OCCN(Cc2ccccc2)C3=O)cc1	Pf Dd2 growth 1.3µM
O=[S+]([O-])(NCC1CN(Cc2ccncc2Cl)CC12CN(c1ccccc1)C2)c1ccccc1 (configuration not stated)	none
CCCN1C(=O)c2[nH]nc(-c3ccccc3)c2C1c1cccc(O)c1 (configuration not stated)	none
COC(=O)[C@H](NC(=O)[C@@H]1[C@@H](NC(=O)Nc2cccc(SC)c2)CCN1C(=O)c1cccn1C)C(C)C	none
Cc1cc(C(F)(F)F)nn1CCNC(=O)[C@H]1CCC[C@H](O)C1	none
COc1ccc(CNC(=O)[C@@H]2C[C@@H](c3ccc(F)cc3)N(Cc3ccccc3)C2)cc1OC	none
O=S(=O)(c1cccs1)N1C[C@@H](c2ccc(F)cc2)[C@@H]2[C@H]1C1CCN2CC1	Pf Dd2 growth 5.6µM
COCCNC(=O)[C@@H]1C[C@H](Oc2ccccc2)CN1C(=O)CCc1ccccc1	none
COc1ccc(NC(=O)NC[C@H]2Cn3cc(-c4ccc(C)cc4)nc3CO2)cc1	Pf Dd2 growth 2.5µM
COc1ccc(-n2cccn2)c(CN2CC[C@H](CO)[C@H](O)C2)c1	none
CCc1ccc(NC(=O)C2CCCN(S(=O)(=O)c3ccc(F)cc3)C2)cc1 (configuration not stated)	none
Cc1noc(C)c1-c1cc2cc(CN(C)C)oc2c(Nc2ccncn2)n1	none
Cc1ccc(S(=O)(=O)NC[C@H]2OC[C@@H](NC3CCNCC3)[C@@H]2O)cc1	none
COCCOC1CCOC2(CCN(C(=O)C3(c4ccccc4)CC3)CC2)C1 (configuration not stated)	none
COc1cccc(-c2ncc3c(n2)OCCN(Cc2ccccc2)C3=O)c1	none
COc1ccc(C(=O)N2C[C@@H](Oc3ccccc3)C[C@H]2C(=O)N2CCOCC2)c(OC)c1	none
Cc1nc(-c2cccs2)cc([C@H]2CN3CC[C@H]2C[C@@H]3COC(=O)NC2CCCCC2)n1	none
CC1(C)CNC(=O)c2nc(CCN3CCCc4ccccc43)[nH]c2C1	none
Cc1cnn(CC(=O)N2CCC(Cn3c(C)cnc3C3CC3)CC2)c1	none
COc1ccc(-c2ccc3nc(-c4cc(C)cc(C)c4)oc3c2)c(OC)c1OC	none
COc1ccc(NC(=O)N[C@H]2C[C@@H](C(=O)N[C@H](Cc3c[nH]c4ccccc34)C(N)=O)N(C(=O)C3CC3)C2)cc1	none
c1ccc(-c2ccc3ncc(Nc4cnccn4)n3n2)cc1	none
COc1ccc(CN2C=C(C(=O)O)C(C)=NS2(=O)=O)cc1F	none
O=C(O)C[C@@H]1CCN(C(=O)C2CC2)C[C@@H]1CCN1CCN(c2ccc(F)cc2)CC1	none
CCC(C)c1ccc(OCC(=O)Nc2cccc(-c3nc4ncccc4o3)c2)cc1 (configuration not stated)	Pf Dd2 growth 2.5µM
Cc1ccc(C)c(CN2C(=O)CSc3ccc(C(=O)NCc4ccccc4)cc32)c1	none
Cc1cc(C)cc(OCC(=O)Nc2ccc(-c3nc4ncccc4o3)cc2C)c1	none
COc1ccc(-n2nc(C)c([C@@H]3C=C[C@@H](NCc4ccccc4)C3)c2C)cc1	Pf Dd2 growth 2.8µM
Cc1ccc(NC(=O)O[C@@H]2CC[C@]3(C)C(CC[C@@H](O)[C@H]3CC(=O)N3CCC[C@H]3CO)[C@]2(C)CO)cc1 (some centres not stated)	none
COc1ccc(N2CCN(C(=O)c3c(C)nn(-c4ccc(F)cc4)c3-n3cccc3)CC2)cc1	none
C[S+](=O)([O-])N1CC2ON=C(C(=O)N3CCOCC3)C2C1 (configuration not stated)	none
CCC1=Nc2cc(C(=O)NC3CCCC3)ccc2Sc2ccc(Cl)cc21	Pf Dd2 growth 4.5µM
COCCN1C(=O)C(CC(N)=O)=C2CCCCC21 (configuration not stated)	none
Cn1nc(C2CCN(C(=O)c3ccoc3)CC2)c2c1CCOC2	none
CC(C)(C)c1ccc(C(=O)Nc2ccc(C(O)[C@H]3COCC(=O)N3)cc2)cc1 (some centres not stated)	Pf Dd2 growth 10µM
CCOc1ccccc1C1NC(=O)N(CC(=O)N(CC)c2ccccc2)C2=C1C(=O)OC2 (configuration not stated)	none
CN(C)c1ccc(-c2nnc([C@H]3CCN(Cc4ccco4)C3)o2)cc1	Pf Dd2 growth 7.9µM
